# Shown are actives, neighbours in structure and some others; about 1.5% of the full set was active somewhere.
# PI5P4Ka inh: qHTS for Inhibitors of phosphatidylinositol 5-phosphate 4-kinase (PI5P4K). Phosphatidylinositol 5-phosphate 4-kinase type-2 alpha (Homo sapiens), P48426. PI5P4Kalpha enzyme, ADP-Glo luminescence, 60 min; active compounds read low. max response, %. 330,000 compounds, 1.2% hits. AID 652105, 2013; active = max response of -50% or lower; inconclusive = between -30% and -50%; inactive = -30% or higher; note: value at the top dose of about 77 µM
# Target sequence (P48426 whole entry, looked up): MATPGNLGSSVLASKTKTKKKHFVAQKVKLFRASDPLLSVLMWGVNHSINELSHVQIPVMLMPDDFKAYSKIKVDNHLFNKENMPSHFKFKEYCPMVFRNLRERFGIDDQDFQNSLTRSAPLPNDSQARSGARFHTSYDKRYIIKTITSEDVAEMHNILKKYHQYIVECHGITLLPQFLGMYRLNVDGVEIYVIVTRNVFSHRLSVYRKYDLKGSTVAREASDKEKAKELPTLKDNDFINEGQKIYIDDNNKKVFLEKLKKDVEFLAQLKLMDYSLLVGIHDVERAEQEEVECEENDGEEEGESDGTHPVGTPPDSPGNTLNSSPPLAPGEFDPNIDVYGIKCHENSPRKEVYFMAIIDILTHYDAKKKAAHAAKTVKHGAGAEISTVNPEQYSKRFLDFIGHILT
#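 Luminescence from ADP-Glo served as readout of PI5P4Kalpha activity in a qHTS format. Reaction: enzyme, substrate, compound, ATP at 5 microM final, 60 min at RT.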
# WRN inhibitor: qHTS for Inhibitors of WRN Helicase. WRN helicase unwinding, fluorescent forked duplex, kinetic. 360,000 compounds, 0.46% hits. Potency, µM (top dose mostly 114 µM), without a hit: at the top dose activity change, negative = inhibition, actives largely listed as inhibitors. AID 651768, 2012. Bifunctional 3'-5' exonuclease/ATP-dependent helicase WRN (Homo sapiens), Q14191; note: potency is the fitted concentration of half-maximal effect; nearly all actives have a fitted effect of over 55% in size
#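 Enzyme (20 nM final) and test compound sit together 15 min at room temperature before substrate addition. Substrate is a single-forked duplex oligonucleotide (100 nM) labelled with fluorophore and quencher, with 2 mM ATP; helicase unwinding raises red fluorescence, read kinetically.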
# BLM helicase inh: qHTS Assay for Inhibitors of Bloom's syndrome helicase (BLM). Potency, µM (doses to about 56.1 µM), for the others: top-dose activity change, negative = inhibition, usual class: inhibitors. 350,000 compounds, 0.2% hits. recombinant BLM DNA unwinding, fluorescence dequenching;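 note: potency is the fitted concentration of half-maximal effect; plate controls were vehicle for no effect and no enzyme for full effect; nearly all actives have a fitted effect of over 35% in size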
# RECQ1 inh: qHTS Assay for Inhibitors of RecQ-Like Dna Helicase 1 (RECQ1). RECQ1 DNA unwinding, red fluorescence kinetic read. Potency, µM (top dose mostly 57.3 µM), for the others: at the top dose activity, negative = inhibition, hits mostly inhibitors. ATP-dependent DNA helicase Q1 (Homo sapiens), P46063. 240,000 compounds, 0.54% hits;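 note: potency is the fitted concentration of half-maximal effect; plate controls were vehicle for no effect and no enzyme for full effect; nearly all actives have a fitted effect of over 30% in size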
#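 RECQ1T1 50 nM; forked duplex (20 bp + 30-nt ss tails) 200 nM, ATP 2 mM final; pH 8.0, 2 mM MgCl2, 2.5 ug/ml poly(dI-dC); 15 min compound preincubation; discontinuous kinetic read over 2 h at RT.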
# APE1 inh: qHTS Assay for Inhibitors of the Human Apurinic/apyrimidinic Endonuclease 1 (APE1); DNA repair nuclease/redox regulator APEX1 (Homo sapiens), P27695; recombinant APE1, TAMRA/BHQ-2 abasic DNA cleavage fluorescence; Potency, µM (doses to about 65.8 µM), for inactives: at the top dose activity change, negative = inhibition, usual class: inhibitors; 350,000 compounds, 0.35% hits;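 note: potency is the fitted concentration of half-maximal effect; plate controls were vehicle for no effect and reference inhibitor for full effect; nearly all actives have a fitted effect of over 55% in size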
# Target sequence (P27695 whole entry, looked up): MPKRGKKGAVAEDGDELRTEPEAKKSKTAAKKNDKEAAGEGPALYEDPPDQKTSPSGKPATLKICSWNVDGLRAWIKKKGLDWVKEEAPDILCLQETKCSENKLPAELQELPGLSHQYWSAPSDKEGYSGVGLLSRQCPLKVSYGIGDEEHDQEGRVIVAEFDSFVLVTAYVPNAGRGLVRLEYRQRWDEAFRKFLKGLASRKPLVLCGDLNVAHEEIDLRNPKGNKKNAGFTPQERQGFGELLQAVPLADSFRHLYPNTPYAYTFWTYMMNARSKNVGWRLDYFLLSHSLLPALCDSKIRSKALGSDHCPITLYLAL
#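 APE1 at 0.75 nM preincubated 15 min at room temperature with compound. Reaction then started with 50 nM double-stranded THF-abasic substrate labelled with TAMRA/BHQ-2, and 525/598 nm fluorescence read kinetically. Activity taken as third-minus-first read difference, normalized to DMSO and NSC13755 controls.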
# FEN1 inhibitor: qHTS Assay for the Inhibitors of Human Flap endonuclease 1 (FEN1); Potency, µM (series often up to 114 µM), inactives show at the top dose activity change, negative = inhibition, hits mostly inhibitors; AID 588795, 2011; Recombinant FEN1 flap cleavage, fluorescence, 15 min; 390,000 compounds, 0.35% hits; note: potency is the fitted concentration of half-maximal effect; nearly all actives have a fitted effect of over 65% in size
#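 Reaction started by adding substrate (50 nM final) to 10 nM enzyme after 15 min room-temperature compound preincubation. Reads at 0 and 15 min, with data normalized and fitted to a four-parameter Hill equation.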
# ADP-Glo interf: qHTS for Inhibitors of PI5P4K: ADP-Glo counter assay | 1,100 tested, under 10 active | Potency, µM (series often up to 76.9 µM), without a hit: top-dose activity change, negative = inhibition, most hits filed as inhibitors | shares compounds with PI5P4Ka inh | ADP-Glo detection counter-screen, luciferase luminescence, no enzyme
# The depositor's hits bear a star; i = inactive; ? = inconclusive; nt = not tested or not shown; [ ] = another dose, or the depositor's remark. Unless noted, calls come from the whole dose curve; as a rule, active = well fitted curve in the direction sought with a large enough effect; inconclusive = small, poorly fitted or top-dose-only effect, or another doubt; inactive = no such curve, though single readings can be large; an effect the other way counts as inactive or inconclusive. Unless noted, % is set by controls: 0 for no effect and ±100 for the full control effect.
SMILES,PI5P4Ka inh,WRN inhibitor,BLM helicase inh,RECQ1 inh,APE1 inh,FEN1 inhibitor,ADP-Glo interf
COc1ccc2oc(-c3ccc(C)c(NC(=O)c4ccc5c(c4)OCCO5)c3)nc2c1,nt,nt,-7%,nt,nt,-10%,nt
COc1cc(/C=C2\SC(=S)N(NS(=O)(=O)c3ccccc3)C2=O)cc(OC)c1OC,-29,-27%,-6%,5%,-15%,-16%,nt
Cc1ccccc1C(=O)N1CCN(c2ccc(NC(=O)c3ccc([N+](=O)[O-])o3)cc2)CC1,0,1%,-5%,nt,65%,11%,nt
CC(=O)c1ccc(NC(=O)c2cnn3ccccc23)cc1,-76*,5%,4%,-9%,5%,-5%,-8%
COc1ccc2[nH]c(=O)c(CN(Cc3nnnn3Cc3ccco3)C3CCCCC3)cc2c1,-59*,?,?,?,?,-13%,-4%
Cc1ccc(Nc2nc(NCc3ccco3)c3ccccc3n2)cc1,nt,-22%,-30%,-26%,0%,-30%,-2%
COc1cccc(-n2nnc(-c3nc(-c4ccccc4F)no3)c2C)c1,nt,nt,-6%,nt,nt,-8%,nt
Cc1noc(C)c1S(=O)(=O)N1CCc2nc(COc3ccccc3)c3c(c2C1)CO[C@@H](C)C3,nt,nt,4%[12.4 µM],i[11.5 µM],13%[12.4 µM],nt,nt
CC(c1ccccc1)C1C(C#N)=C(N)SC(N)=C1C#N (configuration not stated),?,-12%,-8%,-4%,13%,6%,nt
CCCC1=NN2C(=N)/C(=C\c3cc(C)n(Cc4ccccc4)c3C)C(=O)N=C2S1,1,-5%,-8%,i,-4%,-4%,nt
Cc1csc(NC(=O)C2CC(=O)N(c3ccc4c(c3)OCCO4)C2)n1 (configuration not stated),7,2%,nt,nt,24%,17%,nt
O=C(O)c1ccc2c(=O)n3c(nc2c1)/C(=C/c1ccc(C(F)(F)F)cc1)CC3,-16,-9%,-9%,nt,0%,?,nt
c1ccc(Nc2cccc(Nc3ccccc3)c2)cc1,-1,-5%,-15%,-14%,-2%,?,nt
Cc1ccc(S(=O)(=O)N(CC(=O)Nc2ccccc2C(=O)O)c2ccccc2C)cc1,-51*,-4%,-3%,26%,2%,12%,0%
Cc1cc2nc(-c3ccco3)c(Cc3cccc(Cl)c3)n2c(C)c1Br,-56*,-5%,nt,nt,nt,nt,-1%
COc1ccc(CCn2c(=O)[nH]c3cc(C(=O)N4CCN(c5ccccc5)CC4)ccc3c2=O)cc1OC,-7,7%,-2%,-1%,0%,7%,nt
Cc1c(C(=O)O)cccc1-c1ccc(/C=C2\SC(=O)NC2=O)o1,-57*,-4%[11.6 µM],4%,nt,-1%,?,-4%
COc1ccc(NC(=O)CSc2nnc(-c3ccco3)c(-c3ccco3)n2)cc1OC,-52*,-27%,-15%,nt,-8%,-25%,-1%
O=C(Nc1ccc2c(c1)OCO2)c1n[nH]c(=O)c2ccccc12,-57*,-9%,-12%,i,-2%,13%,1%
Cc1cc(C(c2ccc(C)o2)c2ccc(C)o2)c(O)c([N+](=O)[O-])c1,-10,-13%,-10%,-14%,12%,0%,nt
CC1CC=CC2C1C(=O)N(Cc1ccccc1)C2c1ccc2ccccc2c1Br (configuration not stated),nt,nt,-9%,i,-6%,-16%,nt
C1=C(c2ccc(-c3ccccc3)cc2)Nc2ncnn2C1c1ccco1 (configuration not stated),-56*,-25%,-8%,-5%,-5%,-3%,-11%
CC[C@]12c3[nH]c4cc(-c5ccco5)ccc4c3CCN1C(=O)[C@@H](CC(=O)NCCC1=CCCCC1)C[C@@H]2C(=O)N1CCN(C(=O)c2ccco2)CC1,-73*,-5%[11.6 µM],nt,nt,-14%,-7%,1%
CNC(=S)N(Cc1ccco1)Cc1cc2cc3c(cc2[nH]c1=O)OCCO3,-57*,?,0%,-10%,-6%,3%,1%
COc1cccc(Cn2c(C)c(CNCc3cccc(C)c3)c(C(=O)O)c2C)c1,nt,nt,1%,nt,nt,-1%,nt
SMILES,PI5P4Ka inh,WRN inhibitor,BLM helicase inh,RECQ1 inh,APE1 inh,FEN1 inhibitor,ADP-Glo interf
O=C(CCS(=O)(=O)c1nc(-c2ccc3c(c2)OCO3)cc(C(F)(F)F)n1)Nc1ccccc1C(F)(F)F,nt,nt,-2%,nt,nt,6%,nt
CCNc1ncc2nc(-c3ccccc3)c(=O)n(CCc3ccccc3)c2n1,nt,nt,-3%,i,22%,nt,nt
CC(C)OCCCn1c(=O)c2ccccc2n2c(-c3cc(Cl)ccc3O)nnc12,nt,nt,-3%,nt,nt,-4%,nt
COc1ccc(N2C(=O)C3CC=C(Cl)CC3C2=O)cc1 (configuration not stated),nt,-28%,2%,i,-8%,-3%,nt
Cc1cc(Oc2ccc(C#N)cc2)nc(NCc2ccccc2)n1,-51*,-19%,-4%,6%,1%,-15%,1%
O=[N+]([O-])c1ccccc1N/N=C\c1ccccc1F,6,-3%,-2%,-1%,11%,-3%,nt
Nc1nc(N)c2cc(Sc3ccc4ccccc4c3)ccc2n1,-51*,0%,5%,-17%,0%,-7%,0%
O=C(CSc1nc2ccc(Cl)cc2[nH]1)N1CCN(C(=O)c2ccco2)CC1,-65*,?,-13%,-13%,-2%,-2%,-6%
COc1ccccc1NC(=O)CSc1nc2c(oc3ccccc32)c(=O)n1Cc1ccco1,nt,nt,-4%,nt,nt,1%,nt
COc1ccc(CN2COc3ccc4c(-c5ccccc5)cc(=O)oc4c3C2)cc1,nt,nt,-3%,nt,nt,12%,nt
Cc1ccn2c(=O)nc(SCC(=O)NCc3ccccc3Cl)nc2c1,-59*,?,nt,nt,-25%,-7%,-4%
COc1ccccc1NC(=O)CCN1CCC(C(N)=O)CC1,nt,nt,1%,nt,nt,24%,nt
C#CCOCCOCCOCCNc1nc(N2CCOCC2)nc(N2CCN(C(=O)[C@H](Cc3cc4ccccc4[nH]3)n3cc([C@@H](N)C(C)CC)nn3)CC2)n1 (some centres not stated),2,-5%,3%,-13%,?,17%,nt
CC(C)Cn1c(N)c(C(=O)COC(=O)c2ccc(O)cc2)c(=O)n(C)c1=O,0,5%,-6%,-3%,-5%,7%,nt
Cc1cc(-c2csc(N)n2)c(C)n1C,-60*,?,?,-21%,-4%,?,-6%
CC1(C)S[C@@H]2C(C(=O)O)NC(=O)N2C1C(=O)O (some centres not stated),nt,nt,nt,nt,nt,-10%,nt
COc1ccc(OC)c(-c2csc(NC(=O)Cc3ccc(F)cc3)n2)c1,21,-9%,-15%,nt,60%,-20%,nt

# From PubChem
